Reference: PubChem BioAssay AID1650 (Southern Research Specialized Biocontainment Screening …, 2009)
Measured potencies and affinities stand elsewhere. The source made the active and inactive calls. No rule for the calls is given here.

Experiment: mammalian cell viability reduction – secondary assay, cytotoxicity control for West Nile virus antiviral project, dose response (AID 1650)

| Structure (SMILES) | outcome |
| --- | --- |
| Cc1cc(N2CCN(C)CC2)nc2ccc(NC(=S)N3CCN(c4ccccn4)CC3)cc12 | inactive |
| Cc1nc([N+](=O)[O-])c(Br)n1CC(=O)c1ccc(Cl)cc1 | inactive |
| O=C(CCC1CCCC1)N=C1SC2CS(=O)(=O)CC2N1Cc1ccccc1 (stereo unspecified) | inactive |
| CN1CCN(CC(=O)Nc2c(C(=O)c3ccccc3)oc3ccccc23)CC1 | inactive |
| COc1ccc(-n2c(=S)[nH]c3cc(C(=O)NCc4cccnc4)ccc3c2=O)c(OC)c1 | inactive |
| COc1ccc(Nc2nc3ccccc3nc2C)cc1 | inactive |
| O=C(NC1CCCCC1)C(c1ccc(Cl)cc1)N(C(=O)c1ccccn1)c1cccnc1 (stereo unspecified) | inactive |
| O=C(NCCC1=CCCCC1)c1coc(=O)c(Br)c1 | inactive |
| Cc1ccc2nc(N(CCCN(C)C)C(=O)c3cc(-c4cccs4)nc4ccccc34)sc2c1 | inactive |
| CCOC(=O)c1c(CC(C)C)csc1/N=C/C1=C(O)CCCC1=O | inactive |
| COC(=O)C1(O)CC(C(C)C)=NN1C(=O)c1ccc(Cl)cc1 (stereo unspecified) | inactive |
| Cc1ccc(S(=O)(=O)c2c(N)n(CCCN(C)C)c3nc4ccccc4nc23)cc1 | inactive |
| O=C(NCCCN1CCOCC1)c1cc2c([nH]c3ccccc32)c(-c2cccc(Br)c2)n1 | inactive |
| CCOC(=O)c1c2c(n(C)c1COC)C(=O)C(=O)c1ccc(Br)cc1-2 | inactive |
| CCCN(CC(=O)Nc1cccc(Br)c1)CC(=O)Nc1ccc(F)c(F)c1F | inactive |
| C/C(=N\OC(=O)c1ccc(F)cc1)c1nccs1 | inactive |
| CCCCN(CC)CCNC(=S)Nc1ccc2nc(N3CCN(C)CC3)cc(C)c2c1 | inactive |
| COc1ccccc1NS(=O)(=O)c1cccc(NC(=O)Nc2ccc(Cl)cc2)c1 | inactive |
| COc1ccc(N2C(=O)C(C)(C)C2c2c(O)ccc3ccccc23)cc1 (stereo unspecified) | inactive |
| Cc1cccc(/C=C2/Sc3ccc(C(=O)NCCCN4CCOCC4)cc3NC2=O)c1 | inactive |
| COc1cccc(/C=N/NC(=O)c2cc(-c3cccn3C)n[nH]2)c1O | inactive |
| CCN(CC)CCNC(=O)c1sc2ncn(CC(=O)Nc3ccc(C)c(Cl)c3)c(=O)c2c1C | inactive |
| CN(C)CCN(C)Cc1ccccc1Sc1cccc2ccccc12 | inactive |
| Cc1cccc2cc(CN(CCCN(C)C)C(=S)NCCc3ccccc3)c(=O)[nH]c12 | inactive |

| Structure (SMILES) | outcome |
| --- | --- |
| CC(C)Cc1nc2oc3c(NCCCN4CCOCC4)ncnc3c2c2c1CCC2 | inactive |
| O=C(CCN1C(=O)/C(=C/c2ccc(F)cc2)SC1=S)NCCc1ccc(O)cc1 | inactive |
| Cc1cc(N2CCN(C)CC2)nc2ccc(NC(=S)NCc3cccs3)cc12 | inactive |
| O=C(NCCCN1CCCC1)c1ccc2c(c1)N(Cc1cccc(Cl)c1)C(=O)c1ccccc1S2=O (stereo unspecified) | inactive |
| O=C(Nc1ccc(F)cc1)c1nc[nH]c1C(=O)Nc1ccccc1[N+](=O)[O-] | inactive |
| CCN(CC)CCCC(C)NC(=O)c1c(NC(=O)c2ccccc2)sc2c1CCCC2 (stereo unspecified) | inactive |
| Cc1ccccc1CN(CC(=O)Nc1cccc([N+](=O)[O-])c1)S(=O)(=O)c1ccc(Cl)cc1 | inactive |
| CN(C)CCCN(C(=O)c1ccc2c(c1)CCCC2)c1nc2ccc(F)cc2s1 | inactive |
| CCCN1CCN(CCCNC(=O)c2cc3c(s2)-c2ccccc2OC3)CC1 | inactive |
| Cc1ccc(-c2cc(C(=O)N(C)Cc3cnn(C)c3C)c3cc(Br)ccc3n2)cc1 | inactive |
| COC(=O)c1ccc(NC(=O)CC2C(=O)N(C)C(=S)N2Cc2ccc(S(N)(=O)=O)cc2)cc1 (stereo unspecified) | inactive |
| CCN(CC)CCCNC(=S)N1CCN(c2nc(-c3ccccc3)cs2)CC1 | inactive |
| Cc1cc(OCc2cc(C(=O)NCCN3CCCCC3CO)no2)cc(C)c1Cl (stereo unspecified) | inactive |
| CCN1CCN(CCCNC(=O)C2CCCN(c3nc4c(C)cc(C)cc4s3)C2)CC1 (stereo unspecified) | inactive |
| Cc1cc(C)cc(SCc2noc(C(=O)NCCN(C)C)c2C(=O)NCCN(C)C)c1 | inactive |
| COc1cccc(C2CC(c3c(-c4ccccc4)c4cc(Cl)ccc4[nH]c3=O)=NN2S(C)(=O)=O)c1OC (stereo unspecified) | inactive |
| CCCC12CN3CC(C)(CN(C1)C3c1ccc(OC(C)C)cc1)C2=O (stereo unspecified) | inactive |
| CCN1CCN(c2ccc(S(=O)(=O)N3CCCCC3)cc2NC(=O)Cc2c(Cl)cccc2Cl)CC1 | inactive |
| CCCc1nc2c(c(=O)c3ccccc3n2C)c(=O)n1C1CCCCCC1 | inactive |
| COc1ccc(-c2nc(CN3CCC(C(=O)NC4CCN(Cc5ccccc5)CC4)CC3)c(C)o2)cc1OC | inactive |
| CC(=O)Oc1ccc(-c2ccc(C(=O)OCC(=O)N(C)CC(=O)Nc3ccccc3Cl)cc2)cc1 | inactive |
| CCOC(=O)c1[nH]c2ccccc2c1NC(=O)CC(C)(C)C | inactive |
| CN1CCN(c2ccc(S(=O)(=O)N3CCCCC3)cc2NC(=O)c2ccc3ccccc3c2)CC1 | inactive |
| COc1ccc(C2c3ccc4ccccc4c3Oc3ncn(CCO)c(=N)c32)cc1OC (stereo unspecified) | inactive |

| Structure (SMILES) | outcome |
| --- | --- |
| CC(C)N1CCc2c(sc(NC(=O)c3ccc(C(=O)c4ccccc4)cc3)c2C(N)=O)C1 | inactive |
| COc1ccc(C2Nc3ccc4ccccc4c3-c3c2c(=O)oc2ccccc32)cc1 (stereo unspecified) | inactive |
| O=C(CSCc1ccc(Cl)cc1)Nc1ccc2c(c1)OCCO2 | inactive |
| CCOC(=O)C(CC)(CC)C(=O)/C=C/c1cccc(Br)c1 | inactive |
| CN(C)CCNC(=O)c1cc2sc3ccccc3c2s1 | inactive |
| COc1cc2c(O)c3c(c(-c4ccc5c(c4)OCO5)c2cc1OC)C(=O)OC3 | inactive |
| COc1ccccc1CN1CCC(CNS(=O)(=O)c2cc(-c3onc(C)c3C)ccc2OC)CC1 | inactive |
| COc1ccc(CCNC(=O)c2cc3c(=O)n4cccc(C)c4nc3n(CCCN3CCOCC3)c2=N)cc1 | inactive |
| CCN(CC)CCOC(=O)c1ccc(NC(=O)CCCN2C(=O)S/C(=C/c3ccc(OC)cc3)C2=S)cc1 | inactive |
| CCN(CC)CCCNC(=O)c1sc2nc(-c3ccc(F)cc3)cn2c1C | inactive |
| Cc1ccc(C)c(N2CCN(CCCNC(=O)CCC(=O)N3CCOc4ccc(Cl)cc43)CC2)c1 | inactive |
| O=C(/C=C/c1cccnc1)c1ccc(O)cc1 | inactive |
| CC(=O)N[C@@H](C)C(=O)N1CCC(n2nccc2NC(=O)CCCc2ccccc2)CC1 | inactive |
| CCCCCCCCCc1nc2sc3c(c2c(=O)n1NC(=O)c1ccc([N+](=O)[O-])cc1)CC(C)(C)OC3 | inactive |
| COc1cc2nc(N3CCN(C(=O)C4COc5ccccc5O4)CC3)nc(N)c2cc1OC (stereo unspecified) | inactive |
| C=CCNC(=O)c1ccc(-c2nc(-c3ccc(Cl)cc3Cl)cs2)cc1 | inactive |
| Cc1cc(C)nc(S/C=C/C(=O)c2ccccc2F)n1 | inactive |
| Cc1cc(C)cc(N(CC(=O)NCc2ccco2)S(=O)(=O)c2c(C)noc2C)c1 | inactive |
| CCc1nn(CC(=O)NC2CCN(Cc3ccccc3)CC2)c(=O)c2cc3cc(F)ccc3n12 | inactive |
| O=C(CN1CCCC1)Nc1ccc(-c2nc3cc(NC(=O)CN4CCCC4)ccc3o2)cc1 | inactive |
| O=C(NCCCn1ccnc1)c1cc2nc(-c3ccc(Br)cc3)cc(C(F)(F)F)n2n1 | inactive |
| CCC(C)NC(=O)/C(=C/c1ccco1)c1ccccc1 (stereo unspecified) | inactive |
| CC(C)(C)c1ccc(-c2nnc(SCC(=O)Nc3sc4c(c3C#N)CCCC4)o2)cc1 | inactive |
| COc1ccc(CN2[C@@H](CC(C)=O)c3ccc(/C=C/C(C)=O)cc3S2(=O)=O)cc1 | inactive |

| Structure (SMILES) | outcome |
| --- | --- |
| Cc1cc(C)cc(SCc2noc(C(=O)NCCCN3CCOCC3)c2C(=O)NCCCN2CCOCC2)c1 | inactive |
| CCN(CC)CCn1c(=N)n(CC(=O)c2ccc(Br)s2)c2ccccc21 | inactive |
| Cc1ccc(Nc2nc(N)c([N+](=O)[O-])c(N3CCCC(C)C3)n2)cc1C (stereo unspecified) | inactive |
| O=C(Oc1ccccc1)c1ccc(-n2cnnn2)cc1 | inactive |
| CCc1ccc2nc(N(CCCN(C)C)C(=O)c3ccc4c(c3)OCCO4)sc2c1 | inactive |
| O=C(COc1ccc(Cl)cc1)NCCSCc1cccc(Cl)c1 | inactive |
| Cc1ccc2cc(C#N)c(N3CCCN(C(=S)NCCCN(C)C)CC3)nc2c1 | inactive |
| CN(C)c1nc(=Nc2cccc(Cl)c2)ss1 | inactive |
| Cc1ccc2[nH]c(=O)c(CN(CCCN(C)C)C(=O)Nc3ccc(Cl)cc3)cc2c1 | inactive |
| O=C(O)C1CCCN1C(=O)c1cncc(Br)c1 (stereo unspecified) | inactive |
| O=C(CSc1nc2ccccc2c(=O)n1-c1ccc(F)cc1F)Nc1ccc2c(c1)CCC2 | inactive |
| CCN(CC)S(=O)(=O)c1ccc(OC)c(NC(=O)c2cccc([N+](=O)[O-])c2C)c1 | inactive |
| CCN(CC)CCNC(=O)c1ccc(NC(=O)c2cccc(S(=O)(=O)N3c4ccccc4CC3C)c2)cc1 (stereo unspecified) | inactive |
| CN1CCN(NC(=O)c2cc(-c3ccc(Cl)s3)nc3ccccc23)CC1 | inactive |
| COc1ccc(-c2ccc(C#N)c(SCC(=O)Nc3sc4c(c3C#N)CCC4)n2)cc1OC | inactive |
| O=C(Nc1ccc(Nc2ccccc2)cc1)C(Cl)Cl | inactive |
| COc1ccc(C2c3c(ncn(CCCO)c3=N)Oc3ccc4ccccc4c32)cc1OC (stereo unspecified) | inactive |
| CN(CCCNC(=O)c1cc2c(Cl)nc3ccccc3c2s1)Cc1ccccc1 | inactive |
| CCN(CC)S(=O)(=O)c1ccc2c(c1)c(=O)c(C(=O)NCCOC)cn2C | inactive |
| COc1cc(C(=O)N/C(=C/c2ccc(F)cc2)C(=O)NC(C(=O)O)c2ccccc2)cc(OC)c1OC (stereo unspecified) | inactive |
| COC(=O)c1ccc(/C=C2/SC(=S)N(CCCC(=O)Nc3ccc(O)cc3)C2=O)cc1 | inactive |
| COc1cc2c(OC(C)=O)c3c(c(-c4ccc5c(c4)OCO5)c2cc1OC)C(=O)OC3 | inactive |
| CC1CCCC(C)N1CCCNC(=O)c1cc2c(s1)-c1ccccc1OC2 (stereo unspecified) | inactive |
| CCOc1ccc(NC(=O)Cn2c(=O)n(CCCC(=O)NC3CCN(Cc4ccccc4)CC3)c(=O)c3ccccc32)cc1 | inactive |
